Screens from PubChem.
DT40 TDP1 no CPT = qHTS for Inhibitors of human tyrosyl-DNA phosphodiesterase 1 (TDP1): qHTS in cells in absence of CPT. 420,000 compounds, 15% hits. AID 686978, 2013. DT40 Tdp1-/- hTDP1 cells, no CPT, ATP luminescence, 48 h. Potency, µM (series often up to 46.2 µM), for inactives: top-dose activity change, negative = growth inhibition, most hits filed as inhibitors; further: potency means the concentration at half of the fitted maximal effect; nearly all actives have a fitted effect of over 55% in size
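No-CPT arm: Tdp1-/-;hTDP1 DT40 cells (400/well) plus compounds, incubated ≥48 hr at 37 °C. Readout CellTiter-Glo luminescence.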
ELG1 repair inh = inhibitors of ELG1-dependent DNA repair in HEK293T cells. Potency, µM (highest dose often 46.1 µM), for the others: at the top dose activity change, negative = inhibition, usual class: inhibitors. HEK293T ELG1-luciferase reporter, luminescence, 16 h; DNA damage induced by 5-fluorouridine. 330,000 compounds, 2.3% hits. AID 504467; further: potency means the concentration at half of the fitted maximal effect; nearly all actives have a fitted effect of over 55% in size
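5-Fluorouridine DNA damage + compound/DMSO, 2,000 cells/well, 16 h, 37 °C/5% CO2. ONE-Glo, 30 min RT, luminescence. Readout = decrease in reporter signal.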
HT1080 IDH1KD tx = HT-1080 IDH1 knockdown cell toxicity (counter line). HT-1080 IDH1 knockdown viability, ATP luminescence, 48 h. 360,000 compounds, 2% hits. Potency, µM (top dose mostly 46.1 µM), for inactives: at the top dose activity, negative = toxicity, usual class: cytotoxic;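 further: potency means the concentration at half of the fitted maximal effect; 0% = DMSO wells and -100% = cell-free medium wells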
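Luminescent ATP read-out (CellTiter-Glo, 10 min at room temperature) after 48 h compound exposure at 37 °C gave viability of IDH1-knockdown HT-1080 cells. Activity was normalised to DMSO and cell-free wells, then fitted as concentration-response curves.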
HT1080-NT tox = kills 2HG-producing HT-1080-NT fibrosarcoma cells | HT-1080-NT fibrosarcoma viability, CellTiter-Glo ATP luminescence, 48 h | Potency, µM (highest dose often 46.1 µM), for the others: top-dose activity, negative = less viability, most hits filed as cytotoxic | 360,000 compounds, 1.6% hits | AID 686970;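 further: NT is the 2HG producing partner of a matched IDH1 knockdown line; potency means the concentration at half of the fitted maximal effect; 0% = DMSO-treated cells and -100% = media-only wells without cells; nearly all actives have a fitted effect of over 55% in size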
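Read-out is CellTiter-Glo luminescence after 10 minutes at room temperature, following 48 hours' compound treatment of HT-1080-NT cells (750 cells/well, RPMI, 5% FBS, 37 degrees C).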
IL1B secr inh = inflammasome signaling inhibition, IL-1 beta readout | THP-1 LPS/ATP IL-1B secretion, AlphaLISA, 16 h; hits give low values | activity change, % at 57.5 µM | 360,000 compounds, 4.7% hits | AID 743279; in the data active means activity change below about -50%; inconclusive means mostly about -30% to -49%
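Secreted IL-1B measured by AlphaLISA bead assay after 16 h compound exposure of THP-1 cells; compounds (final up to 57.5 uM) added 1 h before LPS (250 ng/mL) and ATP (1.25 mM) stimulation; lower signal means less secretion.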
DT40 TDP1 CPT = growth inhibition of DT40 Tdp1-/-;hTDP1 cells with camptothecin (screen for TDP1 inhibitors); chicken DT40 Tdp1-/-;hTDP1 cells + 20 nM CPT, ATP luminescence, 48 h; Potency, µM (titrated, usually from 46.2 µM), inactives show top-dose activity change, negative = growth inhibition, usual class: inhibitors; 420,000 compounds, 12% hits; AID 686979; further: potency means the concentration at half of the fitted maximal effect; nearly all actives have a fitted effect of over 55% in size
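Chicken DT40 Tdp1-/- cells complemented with human TDP1, 400 cells/well, exposed to compounds plus 20 nM camptothecin for at least 48 h at 37 C; viability read as ATP content by CellTiter-Glo luminescence.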
The depositor's hits bear a star. A selection: hits, their analogues and other compounds. The true share with any hit is near 19%. Unless noted, the call rests on the fitted dose curve; in most records, active means well fitted curve in the direction sought with a large enough effect; inconclusive means small, poorly fitted or top-dose-only effect, or another doubt; inactive means no such curve, though single readings can be large; an effect the other way counts as inactive or inconclusive. Unless noted, on the % scale 0 is the no-effect control and ±100 the full control effect.

Results for Cc1oc(-c2ccc(Cl)cc2)nc1CS(=O)CC(=O)NC1CC1 (centres undefined) ?
DT40 TDP1 no CPT: 4%; ELG1 repair inh: 3%; HT1080 IDH1KD tx: -1%; HT1080-NT tox: -2%; IL1B secr inh: 20; DT40 TDP1 CPT: -1%

How did Cc1[nH]nc2nc(SCC(=O)NCCC3=CCCCC3)n(-c3ccc(Br)cc3)c(=N)c12 do in these assays?
DT40 TDP1 no CPT: 8.2µM*; ELG1 repair inh: 8%; HT1080 IDH1KD tx: inconclusive; HT1080-NT tox: 21µM*; IL1B secr inh: -4; DT40 TDP1 CPT: 12µM*

Results for CCC(Oc1ccccc1)C(=O)NCc1ccc(S(N)(=O)=O)cc1 (centres undefined) ?
DT40 TDP1 no CPT: -19%; ELG1 repair inh: -3%; HT1080 IDH1KD tx: 19%; HT1080-NT tox: 10%; IL1B secr inh: 59; DT40 TDP1 CPT: -23%

How did CN(CCC#N)c1ccc(/C=C/c2ccnc3ccccc23)cc1 do in these assays?
DT40 TDP1 no CPT: 2µM*; DT40 TDP1 CPT: 0.79µM*

What do the screens show for `O=C(CCN1CCOCC1)Nc1cc(C(=O)Nc2ccc(Cl)cc2)ccc1N1CC2CC(C1)c1cccc(=O)n1C2` (centres undefined)?
DT40 TDP1 no CPT: -26%; ELG1 repair inh: inconclusive; HT1080 IDH1KD tx: -10%; HT1080-NT tox: -18%; IL1B secr inh: -63*; DT40 TDP1 CPT: inconclusive

How did COCCCN=C1NN=C(c2cc(C)n(-c3ccccc3F)c2C)CS1 do in these assays?
DT40 TDP1 no CPT: 8.2µM*; ELG1 repair inh: inconclusive; HT1080 IDH1KD tx: inconclusive; HT1080-NT tox: inconclusive; IL1B secr inh: 17; DT40 TDP1 CPT: 16µM*

What do the screens show for `CC1(C)CC(=O)N(c2cccc(C(F)(F)F)c2)C(=O)C1`?
DT40 TDP1 no CPT: 10%; ELG1 repair inh: -16%; HT1080 IDH1KD tx: 0%; HT1080-NT tox: -25%; IL1B secr inh: 8; DT40 TDP1 CPT: inconclusive

How did CCOC(=O)/C(=N/Nc1ccc(Cl)cc1)S(=O)(=O)c1ccccc1 do in these assays?
DT40 TDP1 no CPT: inconclusive; ELG1 repair inh: 0%; HT1080 IDH1KD tx: 1%; HT1080-NT tox: -25%; IL1B secr inh: -69*; DT40 TDP1 CPT: -26%

How did COc1ccc(N2CCN(C(=O)CS(=O)Cc3nc(-c4ccc(OC)c(OC)c4)oc3C)CC2)cc1 (centres undefined) do in these assays?
DT40 TDP1 no CPT: inconclusive; ELG1 repair inh: -18%; HT1080 IDH1KD tx: 7%; HT1080-NT tox: 2%; IL1B secr inh: -20; DT40 TDP1 CPT: inconclusive

What do the screens show for `COc1ccc(CNCCC(c2ccc(OC(C)C)cc2)c2ccccc2OC)cc1OC` (centres undefined)?
DT40 TDP1 no CPT: 10µM*; ELG1 repair inh: inconclusive; HT1080 IDH1KD tx: 18µM*; HT1080-NT tox: 15µM*; DT40 TDP1 CPT: 8.2µM*

What do the screens show for `CC(C)CNC(=O)/C(C#N)=C1\N=C(NC(=O)c2ccco2)c2ccccc21`?
DT40 TDP1 no CPT: inconclusive; ELG1 repair inh: -17%; HT1080 IDH1KD tx: -4%; HT1080-NT tox: 8%; IL1B secr inh: 0; DT40 TDP1 CPT: inconclusive

Results for CC(C)(C)c1ccc(C(=O)N2CCCN(c3ccc([N+](=O)[O-])cn3)CC2)cc1 ?
DT40 TDP1 no CPT: 18µM*; ELG1 repair inh: inconclusive; HT1080 IDH1KD tx: -9%; HT1080-NT tox: -1%; IL1B secr inh: 0; DT40 TDP1 CPT: inconclusive

What do the screens show for `Cc1nnc(NCc2ccc(Cl)cc2)c2c1nnn2Cc1ccc(F)cc1`?
DT40 TDP1 no CPT: -8%; DT40 TDP1 CPT: 6%

What do the screens show for `NS(=O)(=O)c1ccc(CCNC(=O)c2cc(S(=O)(=O)N3CCCCC3)ccc2Cl)cc1`?
DT40 TDP1 no CPT: -26%; HT1080 IDH1KD tx: -4%; HT1080-NT tox: -4%; IL1B secr inh: 14; DT40 TDP1 CPT: -12%
